Screening data deposited in PubChem by Sanford-Burnham Center for Chemical Genomics.
NALP1 yeast inh: NALP1 inflammasome inhibitors in reconstituted yeast, colorimetric, S. cerevisiae, triplicate retest | inhibition, % at 10 µM | 280,000 compounds, 0.61% hits | S. cerevisiae NALP1/ASC/caspase-1 growth, X-gal OD620, 72 h; in the data active means inhibition mostly above about 24%, no sharp cut-off; inactive means mostly below about 32%
TIM10 inh: growth inhibitors of isogenic TIM10 control yeast, primary screen, counter-screen for tim10-1 yeast inhibitor project, luminescence, uHTS; AID 463195, 2010; S. cerevisiae TIM10 strain growth, BacTiter-Glo luminescence, 24 h; 330,000 compounds, 1.4% hits; inhibition, % at 10 µM;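 active means inhibition of 40% or more at the single tested concentration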;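 further: wild-type TIM10 isogenic control strain grown at permissive 25 °C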
NALP3 yeast inh: NALP3 inflammasome inhibitors in reconstituted yeast, primary screen, luminescence, uHTS. Yeast reconstituted NLRP3/ASC/caspase-1, beta-gal luminescence, 24 h. inhibition, % at 10 µM. 330,000 compounds, 0.39% hits. AID 2825, 2010;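 active means inhibition of 50% or more; inactive means inhibition below 50%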
tim10-1 inh: growth inhibitors of tim10-1 mutant yeast, primary screen, luminescence, uHTS; 330,000 compounds, 2.2% hits; S. cerevisiae tim10-1 ts strain growth, BacTiter-Glo, 24 h; inhibition, % at 20 µM; AID 463190, 2010;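 active means inhibition of at least 40%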;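 further: mutant grown at 25 °C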
tim23-1 inh: growth inhibitors of tim23-1 mutant yeast, primary screen, luminescence, uHTS. S. cerevisiae tim23-1 growth, BacTiter-Glo luminescence, 24 h. inhibition, % at 20 µM. 330,000 compounds, 1.3% hits. AID 463212, 2010;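 active means growth inhibition of the mutant yeast at or above 50%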;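 further: temperature-sensitive mutant grown at 25 °C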
tim10-1 conf: growth inhibitors of tim10-1 mutant yeast, confirmation, single concentration, luminescence, S. cerevisiae. S. cerevisiae tim10-1 ts strain growth, BacTiter-Glo, 24 h. AID 463213, 2010. 7,400 compounds, 56% hits. shares compounds with tim10-1 inh. inhibition, % at 20 µM;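 active means inhibition of yeast growth at or above a set limit in either of two repeat tests at 20 µM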;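 further: tim10-1 mutant grown at permissive 25 °C to find synthetic lethal compounds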
tim10 confirm: growth inhibitors of wild-type TIM10 yeast, confirmation, counter-screen for tim10-1 synthetic lethality project, single concentration, luminescence, S. cerevisiae; shares compounds with TIM10 inh; S. cerevisiae tim10 strain growth, BacTiter-Glo luminescence, 24 h; inhibition, % at 10 µM; 4,600 compounds, 63% hits; AID 463215, 2010;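 active means inhibition of yeast growth at or above a set limit in either of two replicates at 10 µM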; further: this counterscreen used the strain with wild-type TIM10
tim23-1 conf: tim23-1 mutant yeast growth inhibitors, confirmation, luminescence, single concentration; shares compounds with tim23-1 inh; S. cerevisiae tim23-1 growth, BacTiter-Glo luminescence, 24 h; inhibition, % at 20 µM; 4,400 compounds, 83% hits;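 active means inhibition above about 39% in either of two replicate wells at 20 µM, limit read from the data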;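 further: temperature-sensitive tim23-1 mutant grown at 25 °C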
Each line names hits and unclear results; the compound was inactive in the other large screens (follow-up assays come after a bar, where shown). Rows were chosen to be rich in hits. Some 4.1% of all compounds tested hit in one or more screens of this group.

O=C(NC1CCCCNC1=O)c1ccco1 (stereo unspecified)	none
O=C(c1cc2ccccc2oc1=O)N(Cc1ccccc1)CC1CCCO1 (stereo unspecified)	none
Fc1ccc(CNC(=S)Nc2ccc(Cl)cc2)cc1	none
COc1ccc(NC(=O)c2cc([N+](=O)[O-])ccc2O)cc1	tim10-1 inh 52 | tim10-1 conf 51
O=C(CCC(=O)Nc1ccccc1Cl)NN=C1CCCC1	none
COc1cccc(C2c3[nH]c4ccccc4c3CCN2CCCn2cccn2)c1 (stereo unspecified)	none
CCOC(=O)c1cnc2c(OC)cccc2c1N1CC(C)CC(C)C1 (stereo unspecified)	tim10-1 inh 42, tim23-1 inh 71 | tim10-1 conf 35 | tim23-1 conf 51
CC(C)(C)C1=CC=C(C(C)(C)C)C(=O)C1=O	none
Cc1ccc(C(=O)NCC(=O)N2CCN(c3cccc(Cl)c3)CC2)s1	none (no result: NALP1 yeast inh)
Fc1ccc(NC(=S)Nc2ccc(F)c(Cl)c2)cc1Cl	TIM10 inh 53, tim10-1 inh 71, tim23-1 inh 72 | tim10-1 conf 61 | tim10 confirm inactive | tim23-1 conf 65
O=C(NCC1CCCO1)C1CCN(S(=O)(=O)N2CCCC2)CC1 (stereo unspecified)	none
COc1ccc(/C=C/C(=O)c2ccc([N+](=O)[O-])o2)cc1	TIM10 inh 70, tim10-1 inh 45, tim23-1 inh 79 (no result: NALP1 yeast inh) | tim10-1 conf inactive | tim10 confirm 79 | tim23-1 conf inactive
N/C(=N\OC(=O)c1cccs1)c1cccc(Br)c1	TIM10 inh 89.9, tim10-1 inh 57.3, tim23-1 inh 79.7 | tim10-1 conf 59.0 | tim10 confirm 86.2 | tim23-1 conf 51.2
CN1/C(=C/C2CC(=O)N(c3ccc([N+](=O)[O-])cc3)C2=O)C(C)(C)c2ccccc21 (stereo unspecified)	TIM10 inh 51, tim10-1 inh 66, tim23-1 inh 51 | tim10-1 conf 62 | tim10 confirm 42 | tim23-1 conf 66
O=C(NC1CC1)c1ccc2c(Cl)c3c(nc2c1)CCCC3	none
C=CCSc1n[nH]c(-c2ccc(OCCCC)cc2)n1	TIM10 inh 56, tim10-1 inh 41, tim23-1 inh 72 | tim10-1 conf inactive | tim10 confirm 48 | tim23-1 conf 67
Oc1ccc(/C=N/Nc2ccc(C(F)(F)F)cn2)c(O)c1	TIM10 inh 65.2, tim10-1 inh 65.5, tim23-1 inh 78.2 | tim10-1 conf 43.9 | tim10 confirm 71.8 | tim23-1 conf 77.7
CCCN=C1N(CC)C[C@@H]2[C@@H]3C(=O)N(C)C(=O)[C@@H]3[C@](CC)(C(=O)OC)N12	none (no result: NALP1 yeast inh, NALP3 yeast inh)
CC1CCN(S(=O)(=O)c2c[nH]c(=O)[nH]c2=O)CC1	none (no result: NALP1 yeast inh)
Cc1cccc(N2C(=O)CC(Sc3nccc(C)n3)C2=O)c1 (stereo unspecified)	none
COc1ccc(NC(=O)c2cccc(OC(F)F)c2)cc1Cl	none
O=C1c2cccc3c([N+](=O)[O-])ccc(c23)C(=O)N1c1ccccn1	TIM10 inh 77, tim10-1 inh 94, tim23-1 inh 80 | tim10-1 conf 89 | tim10 confirm inactive | tim23-1 conf 77
Cc1nn(-c2ccccc2)c2c1C1(C(=O)N3c4c(cccc41)C(C)CC3(C)C)C(C#N)=C(N)O2 (stereo unspecified)	TIM10 inh 52, tim10-1 inh 75, tim23-1 inh 69 | tim10-1 conf 73 | tim10 confirm 43 | tim23-1 conf 78
COc1ccc(S(=O)(=O)N2CCCCC2)cc1NC(=O)Cc1cccc(C(F)(F)F)c1	none (no result: NALP1 yeast inh)
COc1ccc(CCNS(=O)(=O)c2ccc3c(c2)OCCO3)cc1	TIM10 inh 49.1, tim10-1 inh 49.7, tim23-1 inh 59.3 | tim10-1 conf 42.5 | tim10 confirm inactive | tim23-1 conf 55.5
CCC(C(=O)O/N=C(\N)c1ccccc1)c1ccccc1 (stereo unspecified)	TIM10 inh 54, tim10-1 inh 56, tim23-1 inh 56 | tim10-1 conf 53 | tim10 confirm 49 | tim23-1 conf 43
Cc1ccc(C(=O)/C=C/c2ccc(-c3ccc(C)cc3)o2)cc1	TIM10 inh 57, tim10-1 inh 63, tim23-1 inh 60 | tim10-1 conf 64 | tim10 confirm 66 | tim23-1 conf 76
O=C(CCCN1C(=O)/C(=C\c2cccs2)SC1=S)NNC(=O)c1cccnc1	none
CCOC(=O)COc1c(C=O)cc(Br)cc1OC	TIM10 inh 65, tim10-1 inh 45, tim23-1 inh 61 | tim10-1 conf 36 | tim10 confirm 53 | tim23-1 conf 75
CC(=O)c1c(O)c2cccc3c2n(c1=O)CCC3	tim10-1 inh 41, tim23-1 inh 54 | tim10-1 conf 30 | tim23-1 conf 52
O=C(COc1cccc(NC(=O)c2ccccc2)c1)c1ccccc1	none
CC(C)Cn1nc(C(=O)Nc2nnc(C3CC3)s2)c2ccccc2c1=O	tim10-1 inh 47, tim23-1 inh 52 (no result: NALP1 yeast inh) | tim10-1 conf 29 | tim23-1 conf 41
Cc1ccc(OCCC(=O)OCC(=O)Nc2ccccc2)cc1	none
N/C(=N\OC(=O)c1ccc([N+](=O)[O-])cc1Cl)c1ccccn1	TIM10 inh 42.0, tim10-1 inh 53.2, tim23-1 inh 58.7 | tim10-1 conf 44.6 | tim10 confirm 52.3 | tim23-1 conf 64.8
Cc1cccc(/C(N)=N/OC(=O)Cc2cccc3ccccc23)c1	TIM10 inh 76, tim10-1 inh 62, tim23-1 inh 54 | tim10-1 conf 69 | tim10 confirm 79 | tim23-1 conf 60
CCN(CC)c1ccc2c(c1)oc(=O)c1c(Cl)cc(=O)oc12	TIM10 inh 89, tim10-1 inh 78, tim23-1 inh 73 | tim10-1 conf 82 | tim10 confirm 61 | tim23-1 conf 81
COc1ccc(N2C(=O)C(CC(N)=O)N(NC(=O)c3cccc(OC)c3)C2=S)cc1 (stereo unspecified)	none
